# From ChEMBL document CHEMBL4513216, “Probing the Open Global Health Chemical Diversity Library for Multistage-Active Starting Points for Next-Generation Antimalarials” (ACS Infect Dis, 2020)
# In all, about 68,000 compounds went through this assay and about 2,700 (4%) showed an effect of 50% or more. For the sample, strong results were picked, then their nearest neighbours and some compounds at random.
# System: Plasmodium berghei
# Test: Screen against P. berghei liver stage (PbLuc), transformed with Luciferase, at 2uM
# Type: functional, HepG2
# Details: tested at 2 uM
row,SMILES,INHIBITION
1,CC(=O)N1CCC(Cc2nccnc2-c2c(C)n[nH]c2C)C1 (stereo not drawn),26.14%
2,COc1cc(C(=O)N2CCC(c3n[nH]c(C4CC4)n3)CC2)ccc1C,10.5%
3,CCc1nn(C)c(CC)c1CNC(=O)Nc1cccc2c1CCN2C,-1.56%
4,Cc1nc(CN(C)C2CCN(CCc3cnn(C)c3)C2)no1 (stereo not drawn),31.7%
5,Cc1ncc(CNC(=O)CCc2cccc(F)c2)c(C2CCCN2C)n1 (stereo not drawn),7.21%
6,CCC1=NC(SCC(=O)c2ccc(Cl)cc2)c2cc(CC)sc2N1 (stereo not drawn),-77.67%
7,NC(=O)CC1CCN(C(=O)c2cnc(-c3ccccc3F)s2)CC1,20.76%
8,COc1ccc(CNC(=O)NC2CCC(O)CC2)c(C(F)(F)F)c1 (stereo not drawn),24.83%
9,CCOc1cccc(C(C)NC(=O)N2CCC(C(N)=O)CC2)c1 (stereo not drawn),-31.3%
10,CNC(=O)c1sccc1S(=O)(=O)Nc1ccc(C)cc1,52.36%
11,CN(CCc1ccccc1)Cc1cc(C(=O)N2CCCC2(C)C)no1,61.89%
12,CCCC(=O)NCc1cc(Br)c(OC)c(OC)c1,0.63%
13,Cc1ccc([C@]2(O)CC[C@H]3CN(Cc4ccncc4)C[C@H]32)nc1,51.35%
14,NC1CCN(C2CCN(c3ccc(-c4ccco4)cc3)CC2)CC1,55.36%
15,CCN1C[C@H]2CCN(C(=O)Cc3cccc(OC)c3)CC[C@H]2S1(=O)=O,-8.72%
16,Cc1csc(N2CCC(NCC3(O)CCc4ccccc43)CC2)n1 (stereo not drawn),72.05%
17,Cc1cc(S(=O)(=O)Nc2cccc(I)c2)sc1C(=O)O,-21.72%
18,Cc1ccc(NC(=O)C2CSCN2C(=O)c2cnccn2)cc1C (stereo not drawn),54.2%
19,Cc1noc(C)c1NC(=O)NC1CCN(C(=O)OC(C)(C)C)CC1,11.92%
20,Cc1ccc(C(=O)N2CCCCC2c2[nH]ncc2S(C)(=O)=O)cn1 (stereo not drawn),19.75%
21,CCOc1cccc2c1OCC(=O)N(c1ccc3c(c1)OCCO3)C2,67.29%
22,CCN(CC(=O)N(C)C)C(=O)c1ccc(-c2nc(C)cs2)cc1,53.81%
23,Cc1ccnc(C2CCN(c3ccnc(C)n3)C2)n1 (stereo not drawn),17.24%
24,Fc1ccc(C2CN(CCc3ccncc3)CCO2)cc1 (stereo not drawn),13.26%
25,CCN(CC)c1ncc2c(c1C(=O)O)CCN(C1CCOC1)C2 (stereo not drawn),24.51%
26,Cc1ccc(C(=O)N(Cc2ccc(F)cc2)C2CC2)c(=O)[nH]1,27.33%
27,COCC1CN(Cc2cccnc2)Cc2nnn(CC3CC3)c21 (stereo not drawn),-94.44%

row,SMILES,INHIBITION
1,Cc1ccc2c(c1)OC(C)CN2C(=O)c1c[nH]c(C)cc1=O (stereo not drawn),-33.29%
2,Cc1cn2nc(N3CCN(Cc4c(C)noc4C)CC3)sc2n1,-4.99%
3,Cc1ccccc1-c1cc(NC(=O)NC2CC2)n(CCO)n1,57.75%
4,CCOC(=O)CSc1ccc(-c2nc(CC)no2)cn1,46.51%
5,CCc1nc(-c2ccc(NC(=O)N3CCC4(CC3)OCCO4)cc2)no1,-16.82%
6,COc1ccccc1N1CCN(CC[C@H](O)c2ccccc2)CC1=O,-23.57%
7,CS(=O)(=O)N1C[C@H]2CCCN(Cc3nccs3)[C@H]2C1,14.65%
8,CC(NC(=O)C1CCN(S(N)(=O)=O)CC1)c1cccc(OC(F)F)c1 (stereo not drawn),1.42%
9,Cc1nn(C)c(C)c1CCC(=O)NCC1(C(N)=O)CCOCC1,25.73%
10,O=C(O)c1csc(S(=O)(=O)Nc2cccc(OC(F)F)c2)c1,-56.15%
11,CC(=O)N(Cc1ncc(C)o1)C1CCN(Cc2ccccc2F)C1 (stereo not drawn),20.35%
12,N#Cc1cccc(N2CC3(CCN(C(=O)c4ccnnc4)C3)CC2=O)c1 (stereo not drawn),25.24%
13,O=C(c1cccnc1)N1CCCC1c1cc[nH]n1 (stereo not drawn),40.31%
14,CC(CO)NC(=O)Nc1ccc(CC#N)cc1 (stereo not drawn),20.32%
15,CC(C)c1ncncc1C(=O)N1CCN(Cc2cscn2)CC1,-43.47%
16,COc1ccc(-c2cc3nn(CC(N)=O)c(=O)n3c(C)n2)cc1,52.74%
17,CN(Cc1nnc(C2CC2)n1C)C1CCN(CCc2ccccc2)C1 (stereo not drawn),-11.31%
18,Nc1nc(CCC(=O)N2C[C@H](c3ccccc3)[C@@H](N)C2)cs1,-10.1%
19,CN(Cc1ccco1)C(=O)NCc1nnc2n1CCC2,-18.86%
20,CNC(=O)C1CCN(c2ncnc3c2CCN(C(=O)C2CC2)C3)C1 (stereo not drawn),16.53%
21,Cc1nn(CC(=O)NCCc2ccncc2)c(=O)n1Cc1ccccc1,53.98%
22,CC(NC(=O)N1CCCCCC1)c1ccc(S(N)(=O)=O)cc1 (stereo not drawn),-36.8%
23,CCc1cc(NCCNC(C)=O)nc(N2CCCC2)n1,-36.65%
24,O=C(c1ccc2nncn2c1)N1CCCCC1Cn1cccn1 (stereo not drawn),39.47%
25,CN(C)S(=O)(=O)N1CC[C@]2(C[C@H](OCc3ccccn3)CO2)C1,-51.66%
26,CN(C)CCCNC(=O)c1cc(-c2ccc3c(c2)CCO3)n[nH]1,-4.01%
